# TDP1 cell CPT – growth inhibition of DT40 Tdp1-/-;hTDP1 cells with camptothecin (screen for TDP1 inhibitors) | AID 686979 | Potency, µM (series often up to 46.2 µM), without a hit: at the top dose activity change, negative = growth inhibition, usual class: inhibitors | chicken DT40 Tdp1-/-;hTDP1 cells + 20 nM CPT, ATP luminescence, 48 h | hit rate 12% among 420,000; further: nearly all actives have a fitted effect of over 55% in size
#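 Cell growth measured by CellTiter-Glo luminescence after a minimum 48 h, 37 C compound exposure with 20 nM CPT in Tdp1-knockout DT40 cells stably expressing hTDP1, seeded 400/well; qHTS titration format.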
# HT1080-NT tox – kills 2HG-producing HT-1080-NT fibrosarcoma cells. AID 686970. hit rate 1.6% among 360,000. HT-1080-NT fibrosarcoma viability, CellTiter-Glo ATP luminescence, 48 h. Potency, µM (highest dose often 46.1 µM), for the others: at the highest dose activity, negative = less viability, hits mostly cytotoxic;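 further: NT is the 2HG producing partner of a matched IDH1 knockdown line; 0% = DMSO-treated cells and -100% = media-only wells without cells; nearly all actives have a fitted effect of over 55% in size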
#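 750 cells/well, RPMI + 5% FBS; 2 h settle, compound pin-transfer, 48 h at 37 degrees C. CellTiter-Glo 10 min RT, luminescence. Normalized to DMSO and media-only wells.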
# TDP1 cell noCPT – qHTS for Inhibitors of human tyrosyl-DNA phosphodiesterase 1 (TDP1): qHTS in cells in absence of CPT | Potency, µM (titrated, usually from 46.2 µM), for the others: top-dose activity change, negative = growth inhibition, usual class: inhibitors | DT40 Tdp1-/- hTDP1 cells, no CPT, ATP luminescence, 48 h | hit rate 15% among 420,000 | AID 686978, 2013; further: nearly all actives have a fitted effect of over 55% in size
#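 Compound effects on proliferation are scored in DT40 Tdp1-/-;hTDP1 cells in the absence of CPT. ATP levels (CellTiter-Glo luminescence) are recorded after a ≥48 hr, 37 °C incubation.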
# HT1080 IDH1KD tx – kills HT-1080 cells with IDH1 knockdown; Potency, µM (titrated, usually from 46.1 µM), for inactives: at the top dose activity, negative = toxicity, actives largely listed as cytotoxic; hit rate 2% among 360,000; HT-1080 IDH1 knockdown viability, ATP luminescence, 48 h;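 further: 0% = DMSO wells and -100% = cell-free medium wells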
#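 Cytotoxicity counter-line: IDH1KD HT-1080, 48 h, CellTiter-Glo. Curves classed by r2, magnitude and activity.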
# KB-3-1 cytotox – KB-3-1 parental cell cytotoxicity. hit rate 1.4% among 400,000. KB-3-1 viability, CellTiter-Glo ATP luminescence, 72 h. AID 1347075. Potency, µM (doses to about 46.1 µM), usual class: cytotoxic; further: nearly all actives have a fitted effect of over 60% in size
#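 Viability of parental KB-3-1 cells, measured by CellTiter-Glo luminescence, followed a 72 h incubation at 37 °C with pinned compounds in phenol-red-free DMEM containing 10% FBS.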
# KB-V1 MDR tox – KB-V1 MDR subline cytotoxicity. KB-V1 MDR cells viability, CellTiter-Glo, 72 h. Potency, µM (top dose mostly 46.1 µM), hits mostly cytotoxic. hit rate 3.4% among 400,000. AID 1347076; further: nearly all actives have a fitted effect of over 60% in size
#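 Cytotoxicity toward P-gp-expressing KB-V1 cells was determined as loss of CellTiter-Glo luminescence after 72 h at 37 degrees C. Compounds were tested in quantitative HTS format across a concentration range, with curves fitted to normalized data.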
# * hit, by the source's call; i = inactive; u = inconclusive; x = not tested or not shown; [ ] = another dose, or the depositor's remark. Only some compounds are listed: those with a hit (about 19% of all), similar ones and a draw of the others. The call rests on the fitted dose curve; in most records, active means well fitted curve in the direction sought with a large enough effect; inconclusive means small, poorly fitted or top-dose-only effect, or another doubt; inactive means no such curve, though single readings can be large; an effect the other way counts as inactive or inconclusive. Unless noted, on the % scale 0 is the no-effect control and ±100 the full control effect; potency means the concentration at half of the fitted maximal effect.
SMILES,TDP1 cell CPT,HT1080-NT tox,TDP1 cell noCPT,HT1080 IDH1KD tx,KB-3-1 cytotox,KB-V1 MDR tox
Cc1ccc(C(C)(C)C)c(OCC(=O)NCCc2nc3ccccc3[nH]2)c1,13µM*,x,7.3µM*,x,i,i
Cc1nn2c(=O)cc(COC(=O)c3ccccc3NC(=O)C(C)C)nc2s1,u,x,12µM*,x,x,x
O=c1c2cc3c(cc2n(Cc2cccc(F)c2)c(=O)n1Cc1nc(-c2ccccc2)no1)OCO3,18%,x,2%,x,i,i
Cc1ccc(C)c(NC(=O)CN2C(=O)CCc3ccccc32)c1,-6%,x,0%,x,x,x
Cc1cc(C(=O)N/N=C/c2cc(Br)ccc2OC(=O)c2ccccc2)n[nH]1,7.3µM*,u,6.5µM*,8.2µM*,i,i
Nc1ccc(/C=C/c2ccc(N)cc2S(=O)(=O)O)c(S(=O)(=O)O)c1,-1%,x,-17%,x,x,x
Cc1ccccc1C(=O)NC1(C(F)(F)F)C(=O)Nc2c1c(=O)[nH]c(=O)n2-c1ccc(F)cc1 (configuration not stated),-20%,x,u,x,i,i
COc1ccc(C2=CC(=O)C[C@H](c3ccc(OC)c(OC)c3)C2)cc1,13µM*,0%,18µM*,-1%,i,i
CN(C)C(=O)CCc1ccc2c3c([nH]c2c1)[C@]1(C)[C@@H](C(=O)N2CCCCC2)C[C@H](CC(=O)NCCCn2ccnc2)C(=O)N1CC3,4%,2%,-6%,0%,i,i
NC(=O)CC(NC(=O)c1cccc(Br)c1)c1ccc(N2CCN(c3ccc(F)cc3)CC2)c([N+](=O)[O-])c1 (configuration not stated),23µM*,-1%,13µM*,1%,i,i
Cc1ccc(NC2(C#N)CCCC2)cc1,7%,-7%,7%,-5%,i,i
COc1ccc(S(=O)(=O)N(C)C[C@H]2Oc3cc(Br)ccc3S(=O)(=O)N([C@H](C)CO)C[C@H]2C)cc1,u,-14%,21µM*,-17%,i,u
CC(=O)c1c(C(C)=O)c(C)n(-c2nc(-c3ccc(C)c(C)c3)c(C)s2)c1C,18µM*,-1%,23µM*,-7%,i,i
Cc1ccc(NCC(=O)c2ccc([N+](=O)[O-])cc2)cc1,u,10%,u,-21%,i,i
CCCC(=O)C1=C(O)C(C(=O)OC)C(C)(C)CC1=Nc1ccc(OC)cc1 (configuration not stated),u,5%,21µM*,2%,i,u
CCOc1ccc(N(C(C)C(=O)NCCSc2ccc(Cl)cc2)S(C)(=O)=O)cc1 (configuration not stated),16µM*,x,26µM*,x,u,i
O=C(CCNC(=O)c1ccc([N+](=O)[O-])cc1)Nc1cc(C(F)(F)F)ccc1N1CCOCC1,u,-1%,u,-1%,i,u
O=c1[nH]c(/C=C/c2ccccc2OC(F)F)nc2c1cnn2-c1ccccc1,-19%,18µM*,u,u,i,i
COC(=O)[C@]12CCCCC=C1N(CCc1ccc(OC)c(OC)c1)C(=O)[C@H](CC(=O)N1CCN(C(=O)c3ccco3)CC1)C2,u,-22%,u,-29%,i,u
Cc1c(C)n(Cc2ccccc2)c2ccc(C(=O)OCCN(C)C)cc12,u,u,12µM*,u,i,i
CCN(CC)c1ccc(C=C2SC(=S)NC2=O)cc1,13µM*,0%,u,-1%,i,i
COc1ccc(-c2cc(C(=O)N/N=C/c3sccc3C)c3ccccc3n2)c(OC)c1,u,-26%,u,u,u,u
COc1ccc(-n2c(=O)c3c4c(sc3n(Cc3cc(C)ccc3C)c2=O)CN(C(C)=O)CC4)c(OC)c1,u,x,23µM*,x,i,i
Cc1cccc(-n2nc3c(c2NC(=O)C2CC2)CS(=O)(=O)C3)c1C,2%,-1%,0%,-3%,i,i
CC(=O)c1c(C(C)=O)c(C)n(Cc2ccccc2)c1C,-19%,4%,u,-4%,i,21µM*
SMILES,TDP1 cell CPT,HT1080-NT tox,TDP1 cell noCPT,HT1080 IDH1KD tx,KB-3-1 cytotox,KB-V1 MDR tox
Cc1ccc(-c2cc(C(=O)N3CCN(c4ncccn4)CC3)c3cc(Br)ccc3n2)o1,4.1µM*,-4%,8.2µM*,-9%,i,u
O=C1c2ccccc2-c2nnc(-c3ccc(O)cc3)cc21,u,13%,u,15%,i,i
CCOC(=O)N1CCN(C(=O)c2ccc([N+](=O)[O-])cc2Cl)CC1,u,7%,u,3%,i,i
CC(C)c1ccc(CNc2nc(-c3ccco3)nn2S(=O)(=O)c2ccc(F)cc2)cc1,21µM*,x,u,x,u,i
CC1Nc2ncnc(N3CCN(c4ccccc4)CC3)c2N(Cc2ccc(Br)cc2)C1=O (configuration not stated),u,-27%,21µM*,u,u,u
CCOc1ccc(Nc2nc(C)c(NC(=O)c3cccc(OC)c3)c(Nc3ccc(OCC)cc3)n2)cc1,1.5µM*,x,2.3µM*,x,i,i
O=C(CSc1nc(=O)[nH]c2c1CCC2)NCc1ccc(F)cc1,17%,x,-10%,x,x,x
CC(c1ccccc1)N1CCn2c(nc3cc(NC(=O)c4cccs4)ccc32)C1 (configuration not stated),26µM*,u,u,17%[9.24 µM],i,u
CCOC(=O)N1CCN(S(=O)(=O)c2cc(C)c(C)cc2C)CC1,u,-2%,u,-13%,i,i
COc1cccc(NC(=O)c2oc3ccc(S(=O)(=O)N4CCC5(CC4)OCCO5)cc3c2C)c1,5.8µM*,x,5.2µM*,x,x,x
CCOc1cc(C)c(C(C)C)cc1S(=O)(=O)N1CC(C)OC(C)C1 (configuration not stated),u,-1%,u,-10%,i,u
CN(C)N=Nc1nc2c(c(=O)n(C)c(=O)n2C)n1CC1CO1 (configuration not stated),3.7µM*,u,15µM*,u,u,i
CCOC(=O)c1ccc(NC(=O)C(=O)NCc2ccco2)cc1,-16%,-2%,-17%,-1%,i,i
Cc1ccc(C(=O)NN2C(=O)c3ccc(S(=O)(=O)c4ccc(C(=O)O)cc4)cc3C2=O)cc1,18µM*,14%,u,11%,i,i
CC1=C(C)CC(C(=O)NCc2ccc3c(c2)OCO3)C(C(=O)O)C1 (configuration not stated),-14%,4%[9.24 µM],u,-4%,i,u
O=C(Nc1cc(C(F)(F)F)ccc1Cl)c1cc(-c2cccs2)nc2ccccc12,-11%,x,-29%,x,i,i
COc1ccccc1/C=C/C1(C(=O)NC2CCCC2)CC(=O)N1c1ccc(C)cc1 (configuration not stated),u,u,23µM*,u,21µM*,2.9µM*
O=C(CN1C(=O)CNC1=O)Nc1cc(Cl)cc(Cl)c1,17%,-4%,11%,-6%,i,i

# Assay outcomes from PubChem BioAssay.
